Reference: PubChem BioAssay AID504444 (National Center for Advancing Translational Sciences (NCATS), 2011)
Screen size: about 360,000 compounds; about 7,500 (2.1%) were called active. Another 20% or so got no clear call; they are omitted. Calls follow the shape of the dose curve; as a rule, active = well fitted inhibition curve with a large enough effect; inconclusive = small, poorly fitted or top-dose-only effect, or effect the other way; inactive = flat fitted curve, though single readings scatter. Shown is part of a subset that was picked to be rich in actives.

Test: Nrf2 qHTS screen for inhibitors; also: nearly all actives have a fitted effect of over 60% in size
Details: A549 ARE-Fluc reporter, luciferase luminescence, 18-24 h; series mostly up to 46 µM; activity change, negative = inhibition: at the top concentration
Summary of the method: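 Nrf2 function is reported as luminescence of an ARE-controlled luciferase in A549 cells. Compounds were tested at several concentrations, and a CellTiter-Fluor read on the same wells flagged cytotoxicity.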
% is scaled to controls: 0 for no effect and ±100 for the full control effect; potency is read from the fitted curve at half-maximal effect.

| Compound | activity change, negative = inhibition | Potency |
| --- | --- | --- |
| O=S(=O)(c1ccc2c(c1)OCCCO2)N1CCN(S(=O)(=O)c2c(F)cccc2F)CC1 | 18.5% (inactive) |  |
| NS(=O)(=O)c1ccc(CCNc2nc(C(F)(F)F)nc3ccccc23)cc1 |  | 23.1 µM (active) |
| CC[C@@]1(C(=O)OC)N[C@H](CN(C)C(C)=O)[C@@H]2C(=O)N(C)C(=O)[C@@H]21 | -0.744% (inactive) |  |
| CCN(CCCNC(=O)CSc1cc(=O)n(C)c2cc(Cl)ccc12)c1cccc(C)c1 | 0.522% (inactive) |  |
| COc1cccc(/C=N/NC(=O)c2[nH]nc3c2CCc2ccccc2-3)c1O | -21.6% (inactive) |  |
| Cc1ccc(Cn2cc(CCC(=O)NCc3ccc(OC(C)C)cc3)c3ccccc32)cc1 | -1.08% (inactive) |  |
| CSCc1nnc(NC(=O)c2ccc(S(=O)(=O)N3CCCCC3C)cc2)o1 (configuration not stated) |  | 20.6 µM (active) |
| CCCCN1CC(c2nc3ccccc3n2CCCCOc2ccc(C)cc2C)CC1=O (configuration not stated) | -17.4% (inactive) |  |
| CCOC(=O)c1ccc(NC(=O)C2CC(=O)NC(=Nc3ccc(C)c(C)c3)S2)cc1 (configuration not stated) | 2.13% (inactive) |  |
| Cn1c2ccccc2c(=O)c2c(O)cccc21 | 28% (inactive) |  |
| O=C(NCc1cccnc1)c1ccc(CS(=O)(=O)c2ccc(Br)cc2)o1 |  | 14.6 µM (active) |
| CC(C)(C)OC(=O)C[C@@H]1C/C=C\C[C@H](CC(=O)N[C@@H](CO)Cc2ccccc2)C(=O)N[C@H](Cc2ccccc2)COC1=O | 1.6% (inactive) |  |
| CC(C)(C)NC(=O)NC(=O)COC(=O)Cc1c(F)cccc1Cl | -0.296% (inactive) |  |
| Cc1ccc(-c2cnc(NCc3ccc(C(C)C)cc3)n2C)cc1 | -27.5% (inactive) |  |
| Cc1ccc(S(=O)(=O)c2cc3c(=O)n4cccc(C)c4nc3n(CCc3ccccc3)c2=N)cc1C | 3.09% (inactive) |  |
| N#CC(C#N)=CN=c1ccn(Cc2ccc(Cl)cc2Cl)cc1 |  | 1.84 µM (active) |
| CCCN(CCC)CCCNC(=O)Cn1cc2c(n1)-c1c(oc(C(=O)N3CCCC3)c1C)CC2 | 3.36% (inactive) |  |
| Cn1c(=O)[nH]c(=O)c2c1nc(NCCc1ccccc1)n2Cc1ccc(F)cc1 | -17.7% (inactive) |  |
| O=c1[nH]c(N2CCN(Cc3ccc4c(c3)OCO4)CC2)nc2c1CCCC2 | -8.11% (inactive) |  |
| O=C1NC[C@@H](c2ccccc2)OC(=O)[C@H](Cc2ccc(F)cc2)CC/C=C/C[C@H]1CC(=O)N(CCO)Cc1ccccc1 | -7.42% (inactive) |  |
| Cc1ccc(-c2csc(NC(=O)c3cnccn3)n2)cc1C | 15.5% (inactive) |  |
| Cc1cccc(NC(=O)c2cccc(C(F)(F)F)c2)c1 | 9.33% (inactive) |  |
| Cc1ccc(C(=O)NNC(=O)c2ccncc2)cc1S(=O)(=O)N1CCCCC1 | -7.77% (inactive) |  |

| Compound | activity change, negative = inhibition | Potency |
| --- | --- | --- |
| COc1cccc(C(=O)Nc2ccc3oc(-c4ccc5ccccc5c4)nc3c2)c1 | -7.05% (inactive) |  |
| Cn1c(=O)c2c(nc(SCC(=O)Nc3ccc(F)cc3)n2Cc2ccc(Cl)cc2)n(C)c1=O | -16.3% (inactive) |  |
| CC(=O)c1ccc(N2CCN(C(=O)c3ccc(Cl)c(S(=O)(=O)NC4CC4)c3)CC2)c(F)c1 | -4.28% (inactive) |  |
| Cc1nc2ccc(S(=O)(=O)N(CC(=O)Nc3ccc(F)cc3)Cc3ccccc3)cc2s1 | 11% (inactive) |  |
| COc1ccc(C2(c3ccc(OC)cc3)NC(=O)N(CC(=O)Nc3cc(C)on3)C2=O)cc1 | 2.89% (inactive) |  |
| COc1ccc(-c2nc(Cn3c(=O)cc(C)c4c(C)nn(-c5ccccc5)c43)c(C)o2)c(OC)c1 | 16.5% (inactive) |  |
| CC(C)=C1SC(N2CCN(c3ccc(C)c(Cl)c3)CC2)=NC1=O | -13.3% (inactive) |  |
| Cc1ccc(C(=O)NCCNC(=O)c2cnccn2)cc1 | 4.7% (inactive) |  |
| Cc1nn(Cc2ccc(F)cc2)c(C)c1NC(=O)c1noc2c1CCc1ccccc1-2 |  | 20.6 µM (active) |
| CCN(CC)C(=O)[C@H]1CC(CC(=O)NCc2ccco2)C(=O)N2CCc3c([nH]c4ccccc34)[C@]12C (some centres not stated) | -4.63% (inactive) |  |
| Cc1ccc(-n2c(=O)c3cccnc3n2CC(=O)NCc2ccc(F)cc2)cc1C | -7.78% (inactive) |  |
| NC(=O)C1(Nc2ccc(-c3ccccc3)cc2)CCCC1 | 8.22% (inactive) |  |
| COc1ccccc1NC(=O)c1oc2ccccc2c1NC(=O)C(C)C | -28.5% (inactive) |  |
| N#Cc1cc([N+](=O)[O-])ccc1Oc1cccc(/C=N/NC(=O)c2ccc(Cl)cc2)c1 |  | 5.8 µM (active) |
| CN(C)CCNC(=O)c1ccc(Cl)c2cc3ccccc3nc12 |  | 18.4 µM (active) |
| COc1ccc(-c2nc(CN3CCC(C(=O)NCCN(CC(C)C)CC(C)C)CC3)c(C)o2)cc1OC | 1.5% (inactive) |  |
| COC(=O)c1ccccc1NC(=O)c1cnn(-c2ccc(F)cc2)c1-n1cccc1 | 29.2% (inactive) |  |
| Cc1ccc2nc(-c3ccc(O)cc3)c(Nc3ccc4c(c3)OCO4)n2c1 | 8.81% (inactive) |  |
| COC1C(CO)OC(n2cnc3c(=S)nc(N)[nH]c32)C1O (configuration not stated) | -1.21% (inactive) |  |
| COc1ccc(CCNC(=O)CSc2nc(-c3ccc(OC)c(OC)c3)ccc2C#N)cc1 |  | 18.4 µM (active) |
| CC[C@]12c3[nH]c4ccc(OC)cc4c3CCN1C(=O)C(CC(=O)NCc1ccco1)C[C@@H]2C(=O)N1CCN(C(=O)C2CC2)CC1 (some centres not stated) | 2.5% (inactive) |  |
| Cc1ccc(S(=O)(=O)c2c(COC(=O)c3cccc(Cl)c3)c(-c3ccccc3)nn2C)cc1 | 4.27% (inactive) |  |
| COc1cccc(CNC(=O)CCC(=O)N2CC3CCCN3c3ccccc32)c1 (configuration not stated) | -3.25% (inactive) |  |

| Compound | activity change, negative = inhibition | Potency |
| --- | --- | --- |
| CCCCCc1ccc(-c2cn(Cc3ccc4ccccc4c3)nn2)cc1 | 8.41% (inactive) |  |
| CC(C)OC(=O)CN1CCN(c2ccc(Cl)cc2)CC1 |  | 16.4 µM (active) |
| CCCNS(=O)(=O)c1ccc(CCC(=O)N2CCCC2)cc1 | -0.614% (inactive) |  |
| COc1cc(O)c2c(=O)c3c(O)c(O)ccc3oc2c1OC | 12.7% (inactive) |  |
| Cc1ccc(C)c(N2CCN(C(=O)Cn3nc(C)c4sc5ccccc5c4c3=O)CC2)c1 | -25.7% (inactive) |  |
| CC(=O)O[C@]1(C(C)=O)CC[C@H]2[C@@H]3C=C(C)C4=CC(=O)CC[C@]4(C)[C@H]3CC[C@@]21C |  | 0.731 µM (active) |
| CCOc1ccccc1NC(=O)Cn1nnc(C(=O)Nc2ccc(C)c(C)c2)c1N | 5.62% (inactive) |  |
| CCOC(=O)[C@H]1[C@H]2COc3ccc(Br)cc3[C@@H]2N2C(=O)CN(C)C(=O)[C@@]12C | -13.2% (inactive) |  |
| CCc1c(SCCC(=O)O)nc2ccccc2c1C | -7.59% (inactive) |  |
| COc1ccccc1OCCNc1cc(N2CCOCC2)ccc1[N+](=O)[O-] | -5.26% (inactive) |  |
| COc1cc(CN(CC2CCCO2)C(=O)c2ccccc2F)cc(OC)c1OC (configuration not stated) | -4.81% (inactive) |  |
| C(=N\N1CCN(c2ccccn2)CC1)/C1=C(N2CCOCC2)C(=C/c2ccccc2)/CC1 | 2.38% (inactive) |  |
| CC1CCN(S(=O)(=O)c2ccc(NC(=O)C3CC(=O)N(c4ccccc4)C3)cc2)CC1 (configuration not stated) |  | 6.51 µM (active) |
| CCCCOc1ccc(C(=O)Nc2cccc(-c3nc4ccccc4o3)c2C)cc1 | 3.59% (inactive) |  |
| CC(C)NC(=O)Nc1cccc2c1O[C@H](CN(C)S(=O)(=O)c1cccs1)[C@@H](C)CN([C@H](C)CO)C2=O | 4.9% (inactive) |  |
| CCCN(C(=O)COC(=O)CNS(=O)(=O)c1ccc(NC(C)=O)cc1)C1CCS(=O)(=O)C1 (configuration not stated) | 12.7% (inactive) |  |
| COc1cc(OC)cc(C(=O)Nc2c(C(=O)Nc3ccc(F)cc3)oc3ccccc23)c1 | -7.58% (inactive) |  |
| COc1ccc(C(=O)NCc2ccc(Cl)cc2)cc1S(=O)(=O)N1CCCC1 | -19.1% (inactive) |  |
| CC(C)N(C(=O)[C@H]1C[C@H](CC(=O)NCCC2=CCCCC2)C(=O)N2CCc3c([nH]c4cc(CCC(=O)N(C)C)ccc34)[C@]12C)C(C)C | 5.78% (inactive) |  |
| COc1ccc(S(=O)(=O)NCc2cccnc2)cc1NC(=O)c1ccc(C)cc1 | -15.4% (inactive) |  |
| CC1CCc2[nH]c3ccc(C(=O)N(C)CC(=O)Nc4cccc(F)c4)cc3c2C1 (configuration not stated) | 2.56% (inactive) |  |
| Cc1cc(C)n2ncc(C(=O)N3CCCC3)c2n1 | 14.2% (inactive) |  |
| CCCCCCn1nnc2sc(-c3ccccc3)cc2c1=O | 12.6% (inactive) |  |

| Compound | activity change, negative = inhibition | Potency |
| --- | --- | --- |
| C/C(=N\NC(=O)Cc1ccc(Cl)cc1)c1ccccn1 |  | 3.26 µM (active) |
| O=C(CN1CCN(c2nc(-c3ccccc3)cs2)CC1)NCc1ccc2c(c1)OCO2 |  | 23.1 µM (active) |
| COc1ccc(C(=O)COC(=O)CN2C(=O)C3CC=CCC3C2=O)c(OC)c1 (configuration not stated) | 1.38% (inactive) |  |
| COc1cccc(NC(=O)c2ccc(S(=O)(=O)N(C)C)cc2)c1 | -11.6% (inactive) |  |
| COc1ccc(CN2CCN(C(=O)c3cc(C4CC4)nn3-c3ccccc3)CC2)cc1F | -18.2% (inactive) |  |
| O=C(CCCn1c(SCC(=O)c2ccc(F)cc2)nc2ccccc2c1=O)NCc1ccco1 |  | 25.9 µM (active) |
| CCN(CC)S(=O)(=O)c1ccc(Cl)c(NC(=O)c2ccncc2)c1 | -11.1% (inactive) |  |
| NC(=S)NN=C1CCCC(C(F)(F)F)C1 (configuration not stated) | 0.985% (inactive) |  |
| Cc1nc2ccccc2c(-c2ccccc2)c1C(=O)c1ccccc1 |  | 23.1 µM (active) |
| Cc1ccc(NS(=O)(=O)c2cc3c(cc2Br)NC(=O)CO3)cc1C | -16.4% (inactive) |  |
| CCCCn1c(SCC(=O)N2CCCC2=O)nc2cc(S(N)(=O)=O)ccc21 | 10.2% (inactive) |  |
| CN(CC(=O)NCC(c1ccccc1)N1CCCC1)S(=O)(=O)c1ccc(Cl)cc1 (configuration not stated) | 13.6% (inactive) |  |
| CCc1ccc(CN(C)C(=O)CCc2nnc(-c3ccc(-c4ccccc4)cc3)o2)nc1 |  | 18.4 µM (active) |
| Cc1cccc(-c2nc(SCc3ccc(Br)cc3)n3[nH]c(=O)cc3n2)c1 | 8.24% (inactive) |  |
| CC(=O)NCC(=O)NC1CCCc2c1cnn2-c1ccccc1F (configuration not stated) | 19.1% (inactive) |  |
| Cc1ccc(C)c(OCC(=O)Nc2sc3c(c2C#N)CCCC3)c1C | 3.03% (inactive) |  |
| Cc1cc2c(cc1C)C(c1cccc(OC(C)C)c1)CC(=O)N2 (configuration not stated) |  | 16.4 µM (active) |
| Cc1cccc(-n2c(SCC(N)=O)nc3c(c2=O)C2(CCCCC2)Cc2ccccc2-3)c1 |  | 20.6 µM (active) |
| Cc1ccc(S(=O)(=O)NC(N)=NCCC[C@@H](NC(=O)CNC(=O)c2ccccc2)C(=O)Nc2cc(C(F)(F)F)ccc2Cl)cc1 | 4.08% (inactive) |  |
| Cc1ccc(SCC(=O)Nc2ccc3oc(-c4ccccc4F)nc3c2)cc1 | 4.37% (inactive) |  |
| Cc1nc(N2CCOCC2)c2c(C)c(C(=O)Nc3ccc(C(F)(F)F)cc3)sc2n1 |  | 9.2 µM (active) |
| COc1ccc(NC(C)=O)cc1NC(=O)CN1CCN(c2ccccn2)CC1 | -3.38% (inactive) |  |
| O=C(Cc1ccccc1)NC(=S)Nc1ccc(N2CCCCC2)cc1 | 9.44% (inactive) |  |
